Inconclusive results are not listed. Unmarked numbers belong to inactive results. The call rests on the fitted dose curve; in most records, active means well fitted inhibition curve with a large enough effect; inconclusive means small, poorly fitted or top-dose-only effect; inactive means no such curve, though single readings can be large or run the other way.
Assay: Primary qHTS for small molecule stabilizers of the endoplasmic reticulum resident proteome: Secreted ER Calcium Modulated Protein (SERCaMP) assay (AID 1508630)
Settings: SH-SY5Y GLuc-SERCaMP (Gaussia luciferase released on ER calcium loss) secretion, thapsigargin, luminescence; series mostly up to 38.4 µM; activity change, negative = inhibition: at the top concentration
Procedure, shortened: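 GLuc-SERCaMP-expressing SH-SY5Y cells, pretreated 16 h with compound, are challenged with thapsigargin to empty ER calcium stores; after 4 h, coelenterazine is added directly to the medium and luminescence is imaged.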
On the % scale 0 is the no-effect control and ±100 the full control effect.

Row | SMILES | activity change, negative = inhibition
1 | CC(C)c1cc(-c2n[nH]c(=O)n2-c2ccc3c(ccn3C)c2)c(O)cc1O | 5.81%
2 | COc1cc(C(=O)N2CCC(N3CCN(C)CC3)CC2)ccc1Nc1ncc2c(n1)N(C)c1ccccc1C(=O)N2C | 116%
3 | Cn1c2cc(S(C)=O)sc2c2cnn(Cc3cccc(N)c3)c(=O)c21 (centres undefined) | 10.4%
4 | CNC(=O)CN1CCC(Oc2cc3c(Nc4cccc(Cl)c4F)ncnc3cc2OC)CC1 | 0%
5 | O=C(Cc1ccc(-c2ccc(OCCN3CCOCC3)cc2)cn1)NCc1ccccc1 | 98.7%
6 | COc1cccc(Nc2c(C(N)=O)cnc3c(C)cc(S(=O)(=O)c4cccc(C(=O)N(C)C)c4)cc23)c1 | 152% [at 21.6 µM]
7 | O=C(O)C1(Cc2cccc(Nc3nccs3)n2)CCC(Oc2cccc(Cl)c2F)CC1 (centres undefined) | 0%
8 | NC(=O)c1cccc2cn(-c3ccc([C@@H]4CCCNC4)cc3)nc12 | 0%
9 | Cn1c(CNc2ccc(C(=N)N)cc2)nc2cc(C(=O)N(CCC(=O)O)c3ccccn3)ccc21 | 75.3% [at 21.6 µM]
10 | CCS(=O)(=O)c1cccc(-c2cc(C(=O)NC3CCN(C)CC3)c(C)c3[nH]c4ncc(C)cc4c23)c1 | 85.4%
11 | CN1CCC(CNc2ccc3ncc(-c4cccc(OC(F)(F)F)c4)n3n2)CC1 | 412%
12 | Cc1c(Cn2c(C)nc3c(C(=O)O)cc(N4CCOCC4)cc32)cccc1C(F)(F)F | 31.6%
13 | CCn1cc(-c2ccnc3[nH]c(-c4cccc(CN(C)C)c4)cc23)c(-c2ccc(NC(=O)N(C)C)cc2)n1 | 191%
14 | CC1COC2(CCN(c3nc(=O)c4cc(C(F)(F)F)cc([N+](=O)[O-])c4s3)CC2)O1 (centres undefined) | 26.4%

From PubChem BioAssay (NCATS)
